Assay results reported in PubChem BioAssay AID504329 (Southern Research Specialized Biocontainment Screening …, 2011).
Hit rate of the full screen: of about 340,000 compounds, about 1,000 (0.29%) were called active. Cut-off read from the data, not from the text of the source: inconclusive = inhibition above about 27% without an active follow-up result; inactive = below that. The list is a sample of the results. Entries with a potency or affinity are not part of this list.

Test: NS1A inhibition, H1N1 influenza, cell based functional assay (AID 504329)
Settings: percent inhibition, at 12.5 µM, stronger effect = higher value

SMILES	inhibition
COc1ccc(-c2nnnn2-c2ccc(F)cc2F)cc1	-3.82% (inactive)
COP(=O)(OC)C1(O)C(=O)Nc2ccc(Br)cc21 (stereo unspecified)	-4.97% (inactive)
Nc1c(C(=O)NCc2ccc3c(c2)OCO3)nnn1Cc1ccc(Br)cc1	1.55% (inactive)
N#CC(Cc1ccccc1)(Cc1ccccc1)C(=O)NN	-3.45% (inactive)
COC1CCCCC1NS(=O)(=O)c1ccccc1 (stereo unspecified)	1.39% (inactive)
COc1ccc(C(NC(C)=O)c2ccc3cccnc3c2O)c(OC)c1 (stereo unspecified)	20.8% (inactive)
CCCCC(=O)NC(c1cccc([N+](=O)[O-])c1)c1ccc2cccnc2c1O (stereo unspecified)	17.2% (inactive)
CC(C)C(=O)NC(c1ccco1)c1ccc2cccnc2c1O (stereo unspecified)	23.1% (inactive)
CC(=O)NC(c1ccc2ccccc2c1)c1ccc2cccnc2c1O (stereo unspecified)	23.8% (inactive)
CC(=O)NC(c1ccc(C(C)C)cc1)c1ccc2cccnc2c1O (stereo unspecified)	-6.08% (inactive)
CC(C)C(=O)NC(c1cccc([N+](=O)[O-])c1)c1ccc2cccnc2c1O (stereo unspecified)	17.9% (inactive)
C=CCNC(=O)c1onc(CSc2ccc(F)cc2)c1C(=O)NCC=C	8.73% (inactive)
CCOCCc1nnc(NC(=O)C2CC(=O)N(c3ccc(OCC)cc3)C2)s1 (stereo unspecified)	-1.86% (inactive)
C[C@@H]1CC[C@@]2(O[C@H](CCO)C[C@H](O)[C@H]2O)O1	-1.57% (inactive)
CCCSc1nc(-c2ccccc2)cc(C(F)(F)F)c1C#N	-2.3% (inactive)
COc1ccc(N2CCN(C(=O)Cc3ncc(C(F)(F)F)cc3Cl)CC2)cc1	-8.89% (inactive)
O=C(O)c1ccc(NS(=O)(=O)c2ccc3c(c2)C2C=CCC2C(c2ccccc2F)N3)cc1 (stereo unspecified)	18.1% (inactive)
COc1ccc(NS(=O)(=O)c2ccc3c(c2)[C@H]2C=CC[C@H]2[C@@H](c2ccc(C(=O)O)cc2)N3)cc1	24.1% (inactive)
Cn1nnnc1SCC(=O)N1CCc2ccccc21	-9.92% (inactive)
O=C1/C(=C/c2ccncc2)N2CCC1CC2	-8.83% (inactive)
CC(C)CC(=O)Nc1nnc(SCC(=O)NCC2CCCO2)s1 (stereo unspecified)	-4.89% (inactive)

SMILES	inhibition
CCc1nnc(NS(=O)(=O)c2ccc(N/C=C\C(=O)c3ccc(C)cc3)cc2)s1	2.79% (inactive)
COC(=O)c1ccccc1NC(=O)CSc1ncccn1	-13.4% (inactive)
CC(=O)c1ccc(Nc2nc(C)cc(C)n2)cc1	0.38% (inactive)
Cc1cc(C)nc(NN2C(=O)C=CC2=O)n1	0.34% (inactive)
Cn1c(SCC(=O)Nc2nccs2)nnc1-c1ccncc1	2.71% (inactive)
CCOC(=O)C(C)Oc1cccc2c(=O)n(CC(=O)NCCc3ccccc3)ccc12 (stereo unspecified)	0.03% (inactive)
CC(C)C(OC(=O)c1cccs1)C(=O)NCc1ccc2c(c1)OCO2 (stereo unspecified)	-1.71% (inactive)
Cc1cccc(NC(=O)c2ccc3nccnc3c2)c1C	0.36% (inactive)
COc1cc(NC(=O)c2ccccc2F)c(OC)cc1NC(=O)CN1CCCCC1	-0.03% (inactive)
N/C(=N\OC(=O)Cc1ccccc1)c1ccccn1	-5.24% (inactive)
N/C(=N\OC(=O)Cc1ccccc1[N+](=O)[O-])c1ccccn1	-3.44% (inactive)
Cc1c(OC(C)C(=O)NCC(O)c2ccccc2)ccc2c3c(c(=O)oc12)CCC3 (stereo unspecified)	3.79% (inactive)
CNC(=O)c1c(NC(=O)c2ccc(S(=O)(=O)N3CCCCC3C)cc2)sc2c1CCN(C)C2 (stereo unspecified)	-4.17% (inactive)
Fc1ccc(-[n+]2nc(Nc3ccccc3)sc2-c2c3ccccc3cc3ccccc23)cc1	10.5% (inactive)
CCc1ccc(Nc2n[n+](-c3ccccc3)c(-c3cccc(Cl)c3Cl)s2)cc1	-1.96% (inactive)
CCc1ccc(Nc2n[n+](-c3ccccc3)c(-c3cccc(C)c3)s2)cc1	-15% (inactive)
Fc1ccc(-[n+]2nc(Nc3ccccc3)sc2-c2cccc(Cl)c2Cl)cc1	1.31% (inactive)
COc1ccc(S(=O)(=O)CCC(=O)N2CC(=O)N(CCc3ccccc3)C(=O)C2)cc1	-13.4% (inactive)
CSc1ncc(/C=C2/C(=O)NC(=O)N(C)C2=O)cn1	6.14% (inactive)
CC1Cc2ccccc2N1C(=O)c1ccc2c(c1)OCO2 (stereo unspecified)	-9.71% (inactive)
CCCOc1cccc(OCC(=O)Nc2nc3ccccc3[nH]2)c1	-2.2% (inactive)

SMILES	inhibition
CC(C)/C=C1\CC/C(=C\c2ccc(N(C)C)cc2)C1=O	-9.13% (inactive)
CN(C)c1ccc(/C=C2\CCC/C(=C\c3ccccc3)C2=O)cc1	-5.05% (inactive)
O=C1C(=O)N(CCCn2ccnc2)C(c2ccc(Cl)cc2)/C1=C(\O)c1ccc2c(c1)OCCO2 (stereo unspecified)	4.67% (inactive)
Cc1ccc(SCC(=O)NCCc2ccccc2)cc1	4.08% (inactive)
O=C(Nc1ccc2c(c1)OCO2)C1COc2ccccc2O1 (stereo unspecified)	-3.64% (inactive)
O=C(Nc1cc([N+](=O)[O-])c2[nH]c(=O)c3ccccc3c2c1)C(F)(F)F	1.69% (inactive)
c1ccc(CN2CCC(CNc3ncnc4ccccc34)C2)cc1 (stereo unspecified)	-2.71% (inactive)
O=C(Nc1nc(-c2ccccn2)cs1)C1CCCC1	-0.49% (inactive)
O=C(CC1CC2CCC1C2)Nc1nc(-c2ccccn2)cs1 (stereo unspecified)	-17.9% (inactive)
O=C(CCN1C(=O)C2CCCCC2C1=O)Nc1nc(-c2ccccc2)cs1 (stereo unspecified)	12.8% (inactive)
O=C(Nc1nc(-c2ccccn2)cs1)C1CC1	15.6% (inactive)
O=C(CN1C(=O)CCC1=O)Nc1nc(-c2ccc3ccccc3c2)cs1	-4.5% (inactive)
O=C(CN1C(=O)C2CCCCC2C1=O)Nc1nc(-c2ccc(F)cc2)cs1 (stereo unspecified)	-0.75% (inactive)
O=C(CN1C(=O)CCC1=O)Nc1nc(-c2cccs2)cs1	-13.6% (inactive)
CC1(c2ccccc2)NC(=O)N(CC(=O)Nc2nc(-c3ccccn3)cs2)C1=O (stereo unspecified)	17.7% (inactive)
N#Cc1cc(-c2cccc(Cl)c2)c[nH]c1=O	3.18% (inactive)
Cc1ccc(C(=O)Nc2cccc(C(=O)NCc3ccco3)c2)cc1	0.66% (inactive)
COc1ccc(C(=O)NCCSCc2cccc(Cl)c2)cc1OC	-9.42% (inactive)
O=C(CCN1CCN(c2ccc(F)cc2)CC1)Nc1ccc(F)cc1	8.96% (inactive)
